These results are taken from PubChem BioAssay (NCATS).

Results filed as inconclusive are left out. The source made the active and inactive calls. Calls come from the whole dose curve; as a rule, active = well fitted curve in the direction sought with a large enough effect; inconclusive = small, poorly fitted or top-dose-only effect, or another doubt; inactive = no such curve, though single readings can be large; an effect the other way counts as inactive or inconclusive.

A short description of test [1]: KB-8-5-11 Cancer Cell Toxicity qHTS against the NCATS CANVASS Library (AID 1347364). Note: nearly all actives have a fitted effect of over 75% in size. The settings on record: KB-8-5-11 MDR cells viability, CellTiter-Glo, 72 h; series mostly up to 46.1 µM. Put shortly:
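Natural products were titrated in 11 points onto KB-8-5-11 cells, 500 per well, and cytotoxicity was scored from CellTiter-Glo luminescence after 72 hr culture.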

A short description of test [2]: SDT Cancer Cell Toxicity qHTS against the NCATS CANVASS Library (AID 1347365). Note: nearly all actives have a fitted effect of over 60% in size. Note: potency is the fitted concentration of half-maximal effect. As to conditions: SDT dog glioma viability, ATP luminescence, 72 h; series mostly up to 91.4 µM. In short, it runs like this:
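Dispense 500 SDT cells per well; pin-transfer compounds; incubate 72 hr at 37C, 5% CO2, 95% RH; add CellTiterGlo and read luminescence.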
In general terms: qHTS replaces the single test concentration by a dilution series.

A short description of test [3]: KB-3-1 Cancer Cell Toxicity qHTS against the NCATS CANVASS Library (AID 1347366). Note: nearly all actives have a fitted effect of over 75% in size. The settings on record: KB-3-1 viability, CellTiter-Glo luminescence, 72 h; series mostly up to 91.4 µM. In short, it runs like this:
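Seed KB-3-1 cells at 500/well in DMEM with 10% FBS, add compounds, incubate 72 hr at 37C and 5% CO2, then add CellTiter-Glo and read luminescence after 10 minutes.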

The nature of test [4]: qHTS for ATAD5 Agonist screened against the NCATS CANVASS Library (AID 1347367).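 Note: luciferase reporter driven by ATAD5 which rises upon DNA damage.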 The settings on record: HEK293T ATAD5-luciferase reporter, luminescence, 16 h; series mostly up to 91.4 µM. Put shortly:
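Step one plated reporter cells and let them acclimate 5hr. Step two pinned compounds with MMS as positive and 0.46% DMSO as negative control. After 16hr incubation, fluorescence viability then luminescence were read.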

Test [5] is described as follows: G06 Cancer Cell Toxicity qHTS against the NCATS CANVASS Library (AID 1347368). Note: nearly all actives have a fitted effect of over 60% in size. The settings on record: G06 dog glioma cells, viability ATP luminescence, 72 h; series mostly up to 91.4 µM. In short, it runs like this: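 Cytotoxicity toward canine glioma G06 cells is scored from cellular ATP via luminescence after 72 hr compound exposure at 500 cells/well.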
A short description of test [6]: MCF7 Cancer Cell Toxicity qHTS against the NCATS CANVASS Library (AID 1347369). As to conditions: MCF7 viability, ATP luminescence (CellTiter-Glo), 72 h; series mostly up to 46 µM. In short, it runs like this: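 Cytotoxicity is measured by ATP content: MCF7 cells at 500 per well receive an 11-point compound series and, after 72 hr at 37C, are lysed with CellTiterGlo for luminescence.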

The nature of test [7]: qHTS for ATAD5 Antagonist screened against the NCATS CANVASS Library (AID 1347370).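 Note: HEK293T cells carrying an ATAD5 luciferase reporter co-treated with 10 µM 5-fluorouridine; nearly all actives have a fitted effect of over 65% in size.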 The settings on record: HEK293T-ATAD5-luc, 5-FUrd stimulated, luminescence, 16 h; series mostly up to 91.4 µM. Put shortly: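 HEK293T cells with a stably integrated ATAD5-controlled luciferase reporter were exposed to compounds (11-pt) alongside 10 uM 5-fluorouridine as ATAD5 stabilizer for 16hr at 37C. Viability was read by CellTiter-Fluor fluorescence, then ATAD5 by luminescence.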

Test [8] is described as follows: J3T Cancer Cell Toxicity qHTS against the NCATS CANVASS Library (AID 1347371). The settings on record: J3T dog glioma viability, ATP luminescence, 72 h; series mostly up to 46.1 µM. Put shortly:
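Viability of the J3T glioma line from dog is scored by ATP luminescence after a 72 hr incubation with natural products.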

The target in test [9] is Nuclear receptor subfamily 1 group I member 3 (Homo sapiens) (UniProt Q14994). Put plainly: qHTS for Constitutive Androstane Receptor (CAR) Antagonist screened against the NCATS CANVASS Library (AID 1347372).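 Note: cells stimulated with 50 nM CITCO agonist so inhibition reflects antagonism.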 The settings on record: HepG2-hCAR-CYP2B6 luciferase, CITCO-stimulated antagonist mode; series mostly up to 91.4 µM. Put shortly:
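HepG2 cells stably carrying hCAR and CYP2B6-2.2kb luciferase reporter, 2500 cells/well, compound with 50 nM CITCO agonist for 24hr at 37C. ONE-Glo luminescence measured CAR activity; CellTiter-Fluor read viability.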

Test [10] has the same target. In words: qHTS for Constitutive Androstane Receptor (CAR) Agonist screened against the NCATS CANVASS Library (AID 1347373).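 Note: every well also contained 1.5 µM PK11195 alongside the test compound.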 As to conditions: HepG2-hCAR-CYP2B6 luciferase reporter, ONE-Glo luminescence; series mostly up to 91.4 µM. Put shortly: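 CAR agonism is scored as CYP2B6-promoter luciferase induction in a double-stable transfected HepG2 line, where 1.5uM PK11195 is included in each well. Compounds were tested over a 24hr exposure.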

Test [11] can be described thus: 10-beta competent E. coli microbial cell viability qHTS against the NCATS CANVASS Library (AID 1347376). The settings on record: E. coli 10-beta viability, BacTiter-Glo ATP luminescence, overnight; series mostly up to 91.4 µM. Put shortly: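 Cytotoxicity toward competent E. coli is scored from cellular ATP content via BacTiter-Glo luminescence following overnight compound exposure at 37C, 5% CO2.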

Test [12] can be described thus: qHTS for H2AX Agonists against the NCATS CANVASS Library (AID 1347378).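 Note: phospho-H2AX S139 level in CHO-K1 lysates by TR-FRET emission ratio.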 The settings on record: CHO-K1 H2AX phosphorylation, HTRF TR-FRET, 3 h; series mostly up to 76.9 µM. Put shortly:
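Following overnight seeding, CHO-K1 cells are incubated with a concentration series of compound for 3 hr at 37C (final DMSO 0.76%). Cells are then lysed, detection antibodies added, and emission ratio 665/620 nm recorded after 24 hr at room temperature.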

Test [13] is described as follows: qHTS for Inflammasome Signaling Inhibitors: IL-1-beta AlphaLISA screen against the NCATS CANVASS Library (AID 1347379).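 Note: human THP-1 cells primed with LPS then triggered with ATP.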 The settings on record: THP-1 LPS/ATP, IL-1B AlphaLISA secretion, 16 h; at 57.5 µM (top of the series) unless noted. Put shortly:
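Human THP-1 cells were pretreated 1 hr at 37 °C with compounds (up to 57.5 uM final), then stimulated with LPS (250 ng/mL final) and ATP (1.25 mM final). Secreted IL-1B was read by AlphaLISA after 16 hr.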

A short description of test [14]: Inflammasome Signaling qHTS Counterscreen: IL-1-beta AlphaLISA counterscreen against the NCATS CANVASS Library (AID 1347381).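 Note: cell-free check with purified IL-1β in medium and no THP-1 cells.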 As to conditions: Purified IL-1beta AlphaLISA signal interference counterscreen; series mostly up to 57.5 µM. In short, it runs like this: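 To flag interference with the AlphaLISA read-out, a known amount of purified IL-1-beta (4 pg) replaced cell supernatant. Detection used anti-IL-1-beta acceptor beads, biotinylated antibody and streptavidin donor beads at room temperature.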

Test [15] can be described thus: Cytotoxicity qHTS for assessment of Hepg2 cells membrane integrity screened against the NCATS CANVASS Library (AID 1347387). As to conditions: HepG2 LDH release (CytoTox-ONE) fluorescence, 5 h; series mostly up to 91.4 µM. Put shortly: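 Fluorescence proportional to lysed-cell number, from LDH leaking out of HepG2 cells exposed 5 hr at 37C to 0.59 nM - 46 uM compound (11-point qHTS), is measured after 10 min with CytoTox-ONE.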

A short description of test [16]: qHTS for Activators of p53 Stress Response Pathway screened against the NCATS CANVASS Library (AID 1347388). As to conditions: p53RE-bla HCT-116, beta-lactamase reporter, 16 h; series mostly up to 91.4 µM. Put shortly: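 p53RE-bla HCT-116 cells (4000/well) were pre-incubated for 5 h, then treated with compound (11 points) for 16 h at 37C. After 2 h with CCF4, the 460/530 nm ratio gave reporter activation; CellTiter-Glo measured viability.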

Test [17] can be described thus: qHTS assay for small molecule disruptors of mitochondrial membrane potential screened against the NCATS CANVASS Library (AID 1347389). Note: nearly all actives have a fitted effect of over 60% in size. The settings on record: HepG2 mitochondrial membrane potential, m-MPI red/green ratio, 1.5 h; series mostly up to 91.4 µM. In short, it runs like this: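 Compounds tested in 11-point qHTS series on HepG2 cells for 1 hr; membrane-potential dye added for 30 min at 37C. Lower red-to-green ratio indicates loss of potential.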

Test [18] in a line: Secretion counterscreen for inhibitors of the SERCaMP assay screened against the NCATS CANVASS Library (AID 1347390).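 Note: light from luciferase secreted into medium read as a measure of general secretion.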 As to conditions: SH-SY5Y constitutive GLuc secretion, luminescence, 20 h; series mostly up to 76.6 µM. Put shortly:
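Counterscreen identifying compounds that disrupt secretion, using SH-SY5Y cells with a constitutively secreted Gaussia luciferase reporter. A 20 h compound exposure (top 77 uM) precedes luminescent detection with coelenterazine.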

Test [19] in a line: qHTS for activators of Nrf2/ARE signaling pathway screened against the NCATS CANVASS Library (AID 1347391). Note: nearly all actives have a fitted effect of over 60% in size. As to conditions: ARE-bla HepG2, beta-lactamase reporter, 16 h; series mostly up to 91.4 µM. In short, it runs like this:
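Cells carrying an ARE-driven beta-lactamase reporter (HepG2 background) are dosed for 16 h, then stained with CCF4. Cell viability in the same wells is measured by CellTiter-Glo luminescence.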

Test [20] can be described thus: qHTS for Antimalaria activity screened against the NCATS CANVASS Library (AID 1347380).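 Note: Plasmodium falciparum strain Dd2 asexual parasites grown in red blood cells; nearly all actives have a fitted effect of over 40% in size.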 The settings on record: P. falciparum Dd2 growth, SYBR Green fluorescence, 72 h; series mostly up to 28.7 µM. Put shortly: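 Growth inhibition of asexual erythrocytic P. falciparum Dd2 was quantified by SYBR Green DNA staining. Cultures grew 72 h with compound (11-point series) in hypoxic gas at 37C; lysis and staining lasted 18 h.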

Chain of Nuclear receptor subfamily 1 group I member 3 (Homo sapiens) (Q14994 whole entry, looked up): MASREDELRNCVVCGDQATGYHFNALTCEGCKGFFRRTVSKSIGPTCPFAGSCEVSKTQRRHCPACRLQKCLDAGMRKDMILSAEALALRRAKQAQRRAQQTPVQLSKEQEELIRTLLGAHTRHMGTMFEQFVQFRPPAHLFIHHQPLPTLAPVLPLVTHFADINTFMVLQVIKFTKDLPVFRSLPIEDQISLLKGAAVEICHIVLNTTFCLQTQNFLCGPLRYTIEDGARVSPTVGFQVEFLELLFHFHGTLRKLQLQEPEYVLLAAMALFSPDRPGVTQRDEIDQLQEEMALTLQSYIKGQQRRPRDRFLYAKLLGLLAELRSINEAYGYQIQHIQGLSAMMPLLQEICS

Turning to `O=C(O)Cc1c[nH]c2ccc(O)cc12`, the compound was classed as inactive in [1], in test [3], in [4], in [5], in test [6] and in test [7]. Moreover, the outcome in [8], in [9], in test [10], in [11], in [12] and in test [14] was inactive. For the same compound, the compound was classed as inactive in test [15], in test [16], in test [17], in test [18] and in test [19]. Moreover, the Potency entry in [2] was “inactive”. In addition, the outcome in test [13] was “inactive [at 114 µM]”.
For `CC(=O)NCCc1c[nH]c2ccc(O)cc12`, the call in [1], in [3], in [4], in test [6], in [7] and in [8] was inactive. For the same compound, the compound was classed as inactive in [9], in [10], in test [11], in [12], in [13] and in test [20]. The compound was classed as inactive in [14], in test [15], in test [16], in test [17], in test [18] and in [19]. The Potency in test [2] was 1480 nM (active).
